D2 PAM-1: HTS Assay for Positive Allosteric Modulators of the Human D2 Dopamine Receptor: Primary Screen for Potentiators; AID 485347, 2010; 340,000 compounds, 0.34% hits; potentiation, % at 10 µM; HEK293 T-REx D2, calcium flux, EC20 dopamine potentiation;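 active = potentiation over 3 SD above the plate norm, cut at about 30% in these data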; also: 0% is about no effect
Target sequence (P14416 whole entry, looked up): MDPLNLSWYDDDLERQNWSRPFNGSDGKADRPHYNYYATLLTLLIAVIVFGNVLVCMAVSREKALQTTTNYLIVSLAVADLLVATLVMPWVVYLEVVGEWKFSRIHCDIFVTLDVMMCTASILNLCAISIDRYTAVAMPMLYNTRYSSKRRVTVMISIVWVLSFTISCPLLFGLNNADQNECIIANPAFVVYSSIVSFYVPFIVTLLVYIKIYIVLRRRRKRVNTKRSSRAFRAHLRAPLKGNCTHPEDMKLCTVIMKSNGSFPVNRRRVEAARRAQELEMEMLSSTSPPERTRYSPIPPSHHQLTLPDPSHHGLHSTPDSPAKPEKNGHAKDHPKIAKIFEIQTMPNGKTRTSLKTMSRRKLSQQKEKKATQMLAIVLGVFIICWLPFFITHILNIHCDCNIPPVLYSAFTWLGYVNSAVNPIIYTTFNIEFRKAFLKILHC
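Calcium flux readout, no-wash dye, 1 read/s. Inducible HEK293 Trex D2 line, overnight 30 C. Compound alone 180 s (agonist flags), then EC20 dopamine, another 180 s to score potentiation.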
D2 ag-1: Beta-Arrestin HTS for Positive Allosteric Modulators of the Human D2 Dopamine Receptor: Agonists. AID 624465, 2012. activation, % (concentration not given with the values). DiscoveRx PathHunter D2 beta-arrestin, luminescence, 90 min; 100% = 57 uM dopamine signal. 360,000 compounds, 0.084% hits. D(2) dopamine receptor (Homo sapiens), P14416; in the data active = activation above about 40%; inconclusive = between about 15% and that limit
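Agonist mode: compounds alone added to overnight-plated D2 PathHunter cells for 90 min at 37 C, with 57 uM final dopamine (EC100) defining full response. Beta-arrestin recruitment detected by chemiluminescent reagent, read after 1 h at ambient temperature.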
D2 antag: HTS Assay for Allosteric Antagonists of the Human D2 Dopamine Receptor: Primary Screen for Antagonists | D(2) dopamine receptor (Homo sapiens), P14416 | inhibition, % at 10 µM | 340,000 compounds, 2% hits | HEK293 TREx D2 cells, calcium flux, dopamine EC80; in the data active = inhibition above about 30%; inactive = below that, where a call was filed; also: 0% is about no effect
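Calcium flux kinetic readout in an inducible HEK293 TREx D2 line plated overnight at 30 C. After 180 s compound exposure, an EC80 dopamine challenge follows with another 180 s kinetic read to detect antagonism.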
D2 ag-2: HTS Assay for Allosteric Agonists of the Human D2 Dopamine Receptor: Primary Screen for Agonists | 340,000 compounds, 0.53% hits | D(2) dopamine receptor (Homo sapiens), P14416 | AID 485358, 2010 | HEK293 T-REx D2 cells, calcium flux agonist mode | activation, % at 2 µM;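 active = activation over 3 SD above normal in the single-dose calcium agonist read, cut at about 30% in these data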; also: 0% is about no effect
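Agonism is scored from calcium flux in a force-coupled, inducible HEK293 cell line expressing D2, read kinetically for 180 s after compound addition against dopamine controls.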
D2 PAM-2: Beta-Arrestin HTS for Positive Allosteric Modulators of the Human D2 Dopamine Receptor: Potentiators; D(2) dopamine receptor (Homo sapiens), P14416; DiscoveRx D2 beta-arrestin cells, luminescence, 90 min; 100% = 57 uM dopamine signal; potentiation, % (test concentration not listed); 360,000 compounds, 0.23% hits; AID 624464, 2012; in the data active = potentiation above about 50%; inconclusive = mostly about 30% to 49%
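PathHunter beta-arrestin assay in DiscoveRx D2 cells. Compounds were added with an EC20 of dopamine (50 nM final) for 90 min at 37 deg C. Luminescence was read 1 h after detection reagent, with 57 uM dopamine as the EC100 control.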
Numbers without * were called inactive; ? = inconclusive; · = no result shown. Shown are actives, neighbours in structure and some others; about 2.4% of the full set was active somewhere.

SMILES	D2 PAM-1	D2 ag-1	D2 antag	D2 ag-2	D2 PAM-2
Cc1ccc(C(=O)Nc2nc(-c3ccccc3)c(-c3ccccc3)o2)cc1	-12	0	-22	-1	-24
Cc1cc(C)cc(-c2nnc(SCC(=O)Nc3cc(C)on3)o2)c1	8	0	36*	0	-11
Cc1ccc(N2CC(C(=O)OCc3ccc([N+](=O)[O-])cc3)CC2=O)cc1 (configuration not stated)	31*	-1	-16	0	-2
O=C(Cn1c(=S)[nH]c2ccccc2c1=O)N1CCN(c2ccccc2)CC1	3	-4	31*	3	-3
O=S(=O)(c1ccc(Cl)cc1)N1CCCC(c2nc(-c3ccc(F)cc3)no2)C1 (configuration not stated)	-3	0	51*	0	-1
C=CCn1c(=S)[nH]c2scc(-c3ccc(C)o3)c2c1=O	11	-3	32*	2	-3
NC1=NC2(CCCC2)n2c(nc3ccccc32)N1	1	-3	2	0	-9
C=CCNCCOCCSc1ccc(Cl)cc1	-20	6	32*	0	-28
CCOc1ccc(CN2CCNC(=O)C2CC(=O)NCCC2=CCCCC2)cc1 (configuration not stated)	4	-4	-9	1	-4
CCOC(=O)c1sc2nc3c(cc2c1N)COC(C)(CC)C3 (configuration not stated)	-6	0	13	0	-22
COc1cc(NS(=O)(=O)c2ccc(C)cc2)c2ncccc2c1	54*	-7	-22	0	-32
COc1ccccc1N1CN(CCc2ccccc2)CNC1=S	-2	-2	9	0	0
O=C1CC(c2ccccc2)CC(O)=C1C=Nc1ccccc1 (configuration not stated)	-3	-2	-2	0	-15
CC1(C)NC(=O)N(CC(=O)NNC(=O)c2ccccc2F)C1=O	0	0	1	0	-16
CCC1(C)N=C(N)Nc2nc3cc(C)c(C)cc3n21 (configuration not stated)	-10	0	35*	-1	-26
COC(=O)c1cc(S(=O)(=O)N2CCC(c3cc(OC)ccc3OC)C2)c[nH]1 (configuration not stated)	83*	3	-11	0	-5
CCOc1ccc(Br)cc1S(=O)(=O)N1CCCC1	0	0	54*	0	-3
Cn1c(SCC(=O)N2c3ccccc3CCc3ccccc32)nnc1-c1cc2ccccc2cc1O	-19	1	-8	1	3
CC(=O)Nc1ccc(OCC(O)CN2CCN(c3cc(Cl)ccc3C)CC2)cc1 (configuration not stated)	-25	-3	93*	19	-21
O=C(NC(=S)NCC1CCCO1)c1cccs1 (configuration not stated)	23	-2	16	1	-2
COc1ccccc1C/C(N)=N/OC(=O)c1cccs1	-4	?	3	0	53*
COc1cccc(NC(=O)Nc2nnc(CC(=O)NCc3ccccc3)s2)c1	-5	-4	12	0	-10
COc1ccc2c(c1)c(C(O)CN1CCC(Cc3ccccc3)CC1)c(C)n2C (configuration not stated)	-26	-2	51*	0	-19
Cc1ccc(/C(N)=N/OC(=O)c2cccs2)cc1	0	?	-32	0	77*
CC(C)NS(=O)(=O)c1ccc(OCC(N)=O)c(Cl)c1	6	-1	34*	0	-11
